Drawing on PubChem BioAssay AID1645883 (National Center for Advancing Translational Sciences (NCATS), 2021), this text covers max response for 41 compounds.

“And” between values parts separate entries of the source, which are not always exact repeats. Equal entries are not always repeated. Screen size: about 16,000 compounds; about 160 (1%) were called active. Inconclusive results (about 8%) are left out. Calls come from the whole dose curve; as a rule, active = well fitted activation curve with a large enough effect; inconclusive = small, poorly fitted or top-dose-only effect; inactive = no such curve, though single readings can be large or run the other way. Only a selection was taken, and actives are over-represented in it overall.
% is set by controls: 0 for no effect and ±100 for the full control effect.

Rap guanine nucleotide exchange factor 3 (Homo sapiens), sequence (O95398 whole entry, looked up): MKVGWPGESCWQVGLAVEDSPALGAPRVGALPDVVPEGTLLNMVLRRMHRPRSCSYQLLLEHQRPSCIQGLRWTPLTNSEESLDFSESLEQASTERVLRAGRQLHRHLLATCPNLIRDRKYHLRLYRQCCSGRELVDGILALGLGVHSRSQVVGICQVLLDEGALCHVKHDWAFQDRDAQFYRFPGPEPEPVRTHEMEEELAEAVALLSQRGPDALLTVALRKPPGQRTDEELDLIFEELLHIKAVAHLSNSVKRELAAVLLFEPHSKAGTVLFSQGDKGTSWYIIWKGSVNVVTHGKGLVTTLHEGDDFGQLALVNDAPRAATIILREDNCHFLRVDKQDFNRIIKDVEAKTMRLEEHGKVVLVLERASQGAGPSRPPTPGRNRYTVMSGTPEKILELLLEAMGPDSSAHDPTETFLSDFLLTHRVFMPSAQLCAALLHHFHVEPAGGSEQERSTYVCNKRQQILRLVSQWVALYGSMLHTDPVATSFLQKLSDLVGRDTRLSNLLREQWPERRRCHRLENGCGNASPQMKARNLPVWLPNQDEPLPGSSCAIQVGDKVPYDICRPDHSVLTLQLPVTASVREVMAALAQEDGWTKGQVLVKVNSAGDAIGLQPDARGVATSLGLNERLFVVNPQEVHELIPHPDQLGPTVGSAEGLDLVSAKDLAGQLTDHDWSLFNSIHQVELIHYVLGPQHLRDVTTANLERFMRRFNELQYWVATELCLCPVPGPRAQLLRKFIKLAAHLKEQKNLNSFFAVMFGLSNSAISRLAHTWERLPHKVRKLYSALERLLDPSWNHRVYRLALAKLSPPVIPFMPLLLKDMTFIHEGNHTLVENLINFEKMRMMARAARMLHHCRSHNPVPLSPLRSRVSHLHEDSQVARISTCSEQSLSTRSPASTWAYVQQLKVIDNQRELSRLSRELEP

This assay has as its target Rap guanine nucleotide exchange factor 3 (Homo sapiens) (UniProt O95398). Put plainly: Validation qHTS for agonist of cAMP-regulated guanine nucleotide exchange factor 3 (EPAC1). Note: nearly all actives have a fitted effect of over 70% in size. To be noted: EPAC1 Rap1b BODIPY-GDP exchange, fluorescence; max response: active compounds read high, percent of cAMP control response. An excerpt:
Assay Provider (PI): Xiaodong Cheng Ph.D.
The University of Texas Medical Branch, […], TX
In multi-cellular eukaryotic organisms, the effects of cAMP are transduced by two ubiquitously-expressed intracellular cAMP receptors, the classic protein kinase A/cAMP-dependent protein kinase (PKA/cAPK) and the more recently discovered exchange protein directly activated by cAMP/cAMP-regulated guanine nucleotide exchange factor (EPAC/cAMP-GEF). Both PKA and EPAC are ubiquitously expressed in all tissues, and an increase in intracellular cAMP levels will lead to the activation of both PKA and EPAC. Therefore, careful dissections of the individual role and relative contribution of EPAC and PKA within the overall cAMP signaling in various model systems are critical for further elucidating the mechanism of cAMP signaling. To date no EPAC-specific antagonists and agonist, as well as isoform-specific agonists have been reported, and developing EPAC-specific pharmacological probes to determine the physiological functions that EPAC play in the overall cAMP-mediated signaling remains a major challenge within the research field. Furthermore, identified regulators of EPAC may lead to new mechanism-based therapeutic strategies specifically targeting the EPAC / cAMP-signaling components as EPAC has been implicated to play important roles in major human pathological conditions such as diabetes, heart disease, and cancer.
This qHTS will be used to screen the Molecular Libraries Small Molecule Repository (MLSMR) as a concentration-titration series using the NCGC unique quantitative screening (qHTS) platform to find activators for EPAC1. In addition, this assay will also be used as a counterscreen for the EPAC2 qHTS. This fluorescent based assay is developed and validated for EPAC1 that measures exchange using EPAC effector Rap1 complex with BODIPY-GDP, a GDP analog with a tethered fluorophores. Activators are identified by monitoring the change in fluorescence signal as the exchanged free BODIPY-GDP has a reduced fluorescence compared to Rap1-bound BODIPY-GDP. Increase in signal (activation) is the desired outcome for the EPAC1 agonist while no activity in this assay is desired for the EPAC2 agonist counterscreen.
[1] de Rooij, J., Zwartkruis, F. J., Verheijen, M. H., Cool, R. H., Nijman, S. M., Wittinghofer, A., and Bos, J.L. (1998) Nature 396, 474-477.
Briefly, three uL of reagents (100 nM EPAC1, 250 nM RAP1B-BODIPY-GDP, 50 uM GDP) were dispensed into a 1536-well Greiner black solid-bottom medium binding assay plate. Controls and test compounds (23 nL) were transferred to the plate via a Kalypsys pin tool equipped with a 1536-pin array. The plates were centrifuged at 1,000 rpm for 15 seconds followed by 5 minute incubation at room temperature. The assay plates were read at 5 minute intervals for 30 minutes in the ViewLux plate reader using 480nm excitation and 540nm emission filters. The results were normalized to the agonist positive control of 6.5 mM cAMP.
(Quantitative high-throughput screening tests each substance at several concentrations.)
On to `CC1=C(/C=C/C(C)=C/C=C/C(C)=C/C=C/C=C(C)/C=C/C=C(C)/C=C/C2=C(C)CCCC2(C)C)C(C)(C)CCC1`, for which the max response was -9% (inactive).

For the compound `CC(C)[C@H](CO)Nc1nc(Nc2cc(N)cc(Cl)c2)c2ncn(C(C)C)c2n1`, the max response is 16.3% (inactive).

Regarding `COC(=O)N1CCC[C@@]2(CCN(C(=O)NC(C)C)C2)C1`, the max response was -60.9% (inactive).

Regarding `Fc1cccc(/C=N\N=C/c2cccc(F)c2)c1`, the max response was -1.27% (inactive).

As to `O=C(c1csnn1)N1CCC[C@@]2(CCN(c3cccc(-c4ccccc4)c3)C2)C1`, the max response was -63.8% (inactive).

Take `CCN1CCN(C(=O)N[C@@H](C(=O)N[C@@H]2C(=O)N3[C@@H]2SC(C)(C)[C@H]3C(=O)O)c2ccccc2)C(=O)C1=O`: the max response was 15.9% (inactive).

For `Cc1cc(C(=O)NCC2Cc3cccc(-c4cncnc4)c3O2)c(C)o1` (stereo unspecified), the max response was 3.15% (inactive).

As for `CCS(=O)(=O)Nc1cc(C(=O)N2C[C@@H](C)O[C@@H](C)C2)c2c(c1)nc(-c1ccccc1)n2C`, the max response was 19.2% (inactive).

With `COc1ccc(CNc2ncncc2-c2ccccc2C)c(OC)c1`, the max response was -35% (inactive).

As for `Cn1c(=O)c(CCc2ccccc2)nc2cnc(Nc3ccccc3)nc21`, the max response is -11% (inactive).

For the compound `O=C(C[n+]1ccncc1)c1ccc2c(c1)CCCC2`, the max response was -14.9% (inactive).

Take `COc1ccc(CN2CCOc3c(cc(-c4ncc(C(F)(F)F)cc4Cl)cc3OCC3CCCO3)C2)c(O)c1` (stereo unspecified): the max response was -26% (inactive).

On to `C=C1C(=C/C=C2\CCC[C@]3(C)[C@@H]([C@H](C)CCCC(C)(C)O)CC[C@@H]23)C[C@@H](O)C[C@@H]1O`, for which the max response was -16.6% (inactive).

For `CCNCCCNCCCNCCCNCC`, the max response was -1.46% (inactive).

Regarding `Cc1c(C(=O)NCC2CCCN(C)C2)cnn1-c1nccc(-c2ccco2)n1` (stereo unspecified), the max response is -6.37% (inactive).

On to `Cc1nc2cnc(Oc3cccc(Cl)c3)nc2n(C2CC2)c1=O`, for which the max response is -12.8% (inactive).

On to `COCCNc1ncnc2ccc(-c3cccnc3)cc12`, for which the max response is -29.2% (inactive).

In the case of `CC1CC[C@@]23CCC4(C)[C@@]5(C)CCC6C(C)(C)C(O)CC[C@@]6(C)C5C=C[C@@]4(OC2=O)C3C1C` (stereo partly specified), the max response is -57.5% (inactive).

With `O=C(CN1Cc2ccccc2OC(c2ccccc2)C1)N1CCCCC1c1cccnc1` (stereo unspecified), the max response was 3.86% (inactive).

Turning to `CN1CC[C@H](c2c(O)cc(O)c3c(=O)cc(-c4ccccc4Cl)oc23)[C@H](O)C1`, the max response is -89% (inactive).

As for `O=C(O)C1CCN(c2ncnc3ccc(-c4ccccc4C(F)(F)F)cc23)CC1`, the max response is -7.12% (inactive).

As for `CC(=O)N1CCC2(CC1)CCN(c1ccncc1)CC2`, the max response is -44.5% (inactive).

Take `O=C(O)/C(=C/c1c(C(=O)O)[nH]c2cc(Cl)cc(Cl)c12)c1ccccc1`: the max response is -0.525% (inactive).

Take `N[C@H](C(=O)O)c1ccc(C(=O)O)c(O)c1`: the max response is -1.36% (inactive) and -12.7% (inactive).

For `CC(=O)OC1CCC2(O)CC1(C)CCC1C2CC1(C)C` (stereo unspecified), the max response was -18.2% (inactive).

Regarding `O=C(OCCN1CCOCC1)C1(c2ccccc2)CCCCC1`, the max response was 0.319% (inactive) and -0.482% (inactive) and -4.96% (inactive).

Take `COC(=O)c1ccccc1C(=O)NCc1nc(N2CCCC2)c2cccc(C)c2n1`: the max response was -26.9% (inactive).

Regarding `CCCCCCCCCCCCCCCCO`, the max response was -1.51% (inactive).

On to `CC1(C)S[C@@H]2[C@H](N=CN3CCCCCC3)C(=O)N2[C@H]1C(=O)O`, for which the max response was -11.7% (inactive).

As to `CC(=O)Nc1ccc(SC[C@H](Cc2ccccc2)N2CC[C@@H](C)CCC2=O)cc1`, the max response is -7.47% (inactive).

For `O=C1NS(=O)(=O)c2ccccc21`, the max response was -6.7% (inactive) and 22.2% (inactive).

`COc1cc2c(cc1OC)[C@@H](Cc1cc(OC)c(OC)c(OC)c1)[N+](C)(CCCOC(=O)CC/C=C/CCC(=O)OCCC[N+]1(C)CCc3cc(OC)c(OC)cc3[C@H]1Cc1cc(OC)c(OC)c(OC)c1)CC2` (stereo partly specified): the max response is -11.5% (inactive) and 6.58% (inactive).

In the case of `COc1ccc(-n2c(=O)c(C)nc3cnc(N4CCOCC4)nc32)cc1`, the max response was -14.8% (inactive).

`CC1CC2C3CCC4=CC(=O)C=C[C@]4(C)[C@@]3(F)[C@@H](O)C[C@]2(C)[C@@]1(O)C(=O)CO` (stereo partly specified): the max response is 3.48% (inactive).

Regarding `CN(Cc1cccc2ncccc12)C(=O)c1cnn(-c2nccc(-c3ccccc3F)n2)c1C1CC1`, the max response is -28.3% (inactive).

On to `O=c1c(-c2ccc(F)c(F)c2)nc2cncnc2n1-c1ccccc1`, for which the max response was -25.2% (inactive).

With `C[C@H]1C[C@H]2[C@@H]3CCC4=CC(=O)C=C[C@]4(C)[C@@H]3C(=O)C[C@]2(C)[C@@]1(O)C(=O)CO`, the max response is 0.445% (inactive).

Turning to `CN1CC(O)c2cc(N=NC(N)=O)c(O)cc21` (stereo unspecified), the max response is -6.9% (inactive).

As to `CCOC(=O)C[C@H]1c2ccc(C(F)(F)F)cc2S(=O)(=O)N1c1ccccc1`, the max response is -85% (inactive).

With `Cc1nc2cc(NC(=O)[C@@H]3C[C@@H](Sc4ccccn4)CN3Cc3ccccc3C)ccc2s1`, the max response was 16.2% (inactive).

For the compound `CCOC(=O)N1CCC(N2CCOc3ccc(CN4CCC(O)(c5cccnc5)CC4)cc3C2)CC1`, the max response is -5.78% (inactive).
